Compound activity as filed in PubChem BioAssay.
Measles CPE = compounds protecting cells from measles virus cytopathic effect, primary screen, measles RdRp inhibitor project, single point, MLSMR library, absorbance. Measles virus-infected cells, CPE protection. protection (pct of control), % at 4 µM. 140,000 tested, 1.5% active; in the data active = protection mostly above about 24%, no sharp cut-off; inactive = mostly below about 26%
CYP2C9 activ = human CYP2C9 activators, primary screen, biochemical, luminescence; AID 1024, 2008; Cytochrome P450 2C9 (Homo sapiens), P11712; recombinant CYP2C9, luciferin-H conversion; stronger effect = higher value; factor 1 = untreated enzyme, 0 = blocked; 96,000 tested, 1.4% active; activation factor at 5 µM;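 active = activation factor of 2 or more for CYP2C9 at a 5 µM dose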
Target sequence (P11712 whole entry, looked up): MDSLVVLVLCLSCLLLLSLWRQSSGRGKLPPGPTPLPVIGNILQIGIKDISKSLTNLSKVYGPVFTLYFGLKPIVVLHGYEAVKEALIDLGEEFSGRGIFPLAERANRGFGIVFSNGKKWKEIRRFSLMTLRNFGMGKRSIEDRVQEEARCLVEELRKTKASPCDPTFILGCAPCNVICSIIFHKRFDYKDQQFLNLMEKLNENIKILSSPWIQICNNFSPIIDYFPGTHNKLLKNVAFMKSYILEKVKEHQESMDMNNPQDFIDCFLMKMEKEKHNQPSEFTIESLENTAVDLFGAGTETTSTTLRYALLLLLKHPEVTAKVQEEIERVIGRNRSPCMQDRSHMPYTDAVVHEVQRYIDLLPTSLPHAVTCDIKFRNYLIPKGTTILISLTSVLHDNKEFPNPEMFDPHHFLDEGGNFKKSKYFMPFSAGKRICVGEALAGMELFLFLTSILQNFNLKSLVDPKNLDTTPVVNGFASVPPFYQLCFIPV
CYP2C19 inhib = blockers of cytochrome P450 2C19 activity – biochemical, luminescence, ADME assay, primary screen; inhibition, % at 5 µM; 96,000 tested, 21% active; P33261; AID 778, 2007; CYP2C19 Supersomes, luciferin-H EGE luminescence, 30 min;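 active = CYP2C19 inhibition above a set limit at 5 µM in the primary screen, cut at about 50% in these data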
CYP2C19 act = human CYP2C19 activators, primary screen, biochemical, luminescence; recombinant CYP2C19, luciferin-H EGE luminescence; stronger effect = higher value; 0 = fully inhibited enzyme, 1 = untreated enzyme; activation factor at 5 µM; Cytochrome P450 2C19 (Homo sapiens), P33261; AID 1025, 2008; 96,000 tested, under 10 active;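 active = activation factor of at least 2 at 5 µM in the primary screen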
CYP2C9 inh = blockers of cytochrome P450 2C9 activity – biochemical, luminescence, ADME assay, primary screen. AID 777, 2007. inhibition, % at 5 µM. 96,000 tested, 20% active. CYP2C9 Supersomes, luciferin-H conversion. P11712;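 active = blocking of liver enzyme CYP2C9 beyond about 50% at 5 µM, limit read from the data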
Hits are given with their value; 0 = inactive; - = not tested or not shown. Only some compounds are listed: those with a hit (about 22% of all), similar ones and a draw of the others.

SMILES	Measles CPE	CYP2C9 activ	CYP2C19 inhib	CYP2C19 act	CYP2C9 inh
CC(=O)c1c(C)[nH]c(C(=O)CSc2nnc(-c3cccs3)n2Cc2ccccc2)c1C	0	0	73	0	72
Cn1c(C(C(=O)NCC2CCCO2)N(CCc2ccccc2)C(=O)Cn2nnc3ccccc32)nc2ccccc21 (centres undefined)	0	-	-	-	-
O=C(CNC(=O)C1CCCCC1)Nc1cc(Cl)ccc1Cl	0	-	-	-	-
Cc1cc(Nc2nc3ccccc3[nH]c2=O)n(-c2ccccc2)n1	0	0	0	0	64
O=C(CN(Cc1cccs1)C(=O)CCC(=O)Nc1nccs1)NCc1ccccc1	0	0	78	0	64
COc1cc(NC(=O)CSc2nnc(C)s2)cc(OC)c1	0	0	52	0	0
COc1ccc(/C=N/Nc2nc3ccccc3o2)cc1O	0	0	51	0	52
O=C1CC(c2ccccc2)c2c(O)cc(O)cc2O1 (centres undefined)	0	0	63	0	79
CCOC(=O)c1ccc(NC(=O)Nc2ccc(F)cc2)cc1	0	0	0	0	66
c1csc(COc2ccccc2CNC2CCCCC2)c1	0	-	-	-	-
CC1(C)C(=O)C2(CCCCC2)C(=O)OC1c1cccn1-c1ccc([N+](=O)[O-])cc1 (centres undefined)	0	-	-	-	-
C=CCN(CC=C)S(=O)(=O)c1ccc2nsnc2c1	0	0	0	0	0
Cc1ccc(C)c(S(=O)(=O)Nc2ccc3sc(C)nc3c2)c1	0	-	-	-	-
CC1CCCC(NC(=O)COC(=O)CCC2CCCC2)C1C (centres undefined)	0	0	0	0	63.5
Cc1ccc(S(=O)(=O)Oc2cccc(N3C(=O)C4CC=CCC4C3=O)c2)cc1 (centres undefined)	0	0	0	0	0
CCC(C)NC(=O)C1c2ccccc2C(=O)N1Cc1cc(OC)ccc1OC (centres undefined)	0	0	0	0	0
O=c1cc(-c2cccc(Br)c2)nc(-c2ccccc2F)o1	0	-	-	-	-
O=C(NCc1ccco1)C1CCCN(S(=O)(=O)c2ccc(Cl)cc2)C1 (centres undefined)	0	0	0	0	0
O/N=C/c1cn(-c2ccccc2)nc1-c1ccc2c(c1)OCCO2	0	0	0	0	52.8
COc1cc2[nH]cc(C(=O)NCCc3ccccc3)c(=O)c2cc1OC	0	-	-	-	-
CCCCC(=O)Nc1ccc(C(=O)N2CCC(C(=O)OCC)CC2)cc1	0	0	67.7	0	53.6
Fc1ccc(Cl)cc1/C=N/n1cnnc1SCc1ccccc1	0	0	66	0	0
Cc1ccc2nsnc2c1NC(=O)c1cccnc1Cl	0	-	-	-	-
CC(CCc1ccccc1)NC(=O)c1ccncc1 (centres undefined)	0	0	100	0	94
CCN(CC)S(=O)(=O)c1cc(OCC(N)=O)c(C)cc1Cl	0	-	-	-	-
SMILES	Measles CPE	CYP2C9 activ	CYP2C19 inhib	CYP2C19 act	CYP2C9 inh
CSc1cccc(NC(=O)c2ccco2)c1	0	0	57.9	0	0
FC(F)(F)c1cccc(N2CCN(Cc3cccnc3)CC2)c1	0	0	96.4	0	80.8
C=CCNC1=C(Cl)C(=O)N(c2ccccc2Cl)C1=O	0	0	68.1	0	0
O=S(=O)(Nc1nc2ccccc2nc1Nc1ccc(N2CCOCC2)cc1)c1cc(Cl)ccc1Cl	0	-	-	-	-
C#CCn1c(=NC(=O)c2ccc(Cl)s2)sc2cccc(OC)c21	0	0	0	0	0
CCC(C)(C)n1nnnc1C(c1cc2cc(C)cc(C)c2[nH]c1=O)N1CCN(C(=O)c2ccco2)CC1 (centres undefined)	0	0	0	0	0
Cc1ccc(CNC(=O)CNS(=O)(=O)c2cccc3nsnc23)cc1	0	0	0	0	52
CC1CCN(S(=O)(=O)c2ccc(NC(=O)Cc3cccs3)cc2)CC1	0	0	0	0	0
CSc1nsc(/C=C/Nc2ccc(Cl)cc2)c1C#N	0	0	0	0	0
Cc1ccc(C(=O)OC2OC(=O)C(Cl)=C2N2CCOCC2)cc1 (centres undefined)	0	-	-	-	-
CCOC(=O)NC(Nc1ccc(C)cn1)(C(F)(F)F)C(F)(F)F	0	0	0	0	0
CC(=O)Nc1ccc(-c2csc(NCc3ccco3)n2)cc1	0	-	-	-	-
Cc1cc(Nc2cnc3ccccc3n2)n(-c2ccccc2)n1	0	0	69	0	72
Cc1ccc(-n2nc(CN3CCOCC3)c(-c3ccccc3)c2N)c(C)c1	0	-	-	-	-
N#Cc1cc2c(nc1SCc1ccccc1)CCC2	0	-	-	-	-
COc1ccc(N2CCN(Cc3nc4c(c(=O)[nH]c(=O)n4C)n3CC(C)=O)CC2)cc1	0	-	-	-	-
COc1ccc2c(C)cc(N3CCOCC3)nc2c1	0	0	0	0	0
N#Cc1ccc(C(c2nnnn2C2CCCC2)N2CCC(Cc3ccccc3)CC2)cc1 (centres undefined)	0	0	56	0	0
CCOC(=O)c1c(C)[nH]c(C(=O)OCCOc2ccccc2C)c1C	0	-	-	-	-
O=C(CCNc1ccc(F)c(Cl)c1)c1ccco1	0	0	0	0	0
CC(C)=CC(=O)Nc1nnc(-c2cccnc2)s1	0	0	87	0	0
CON(C)c1nc(OCCNC(=O)OCc2ccc(Cl)cc2Cl)nc(N(C)C)n1	0	0	0	0	63.2
O=C(CSc1nc2ccccc2o1)N1CCCC1	0	0	0	0	0
Cc1cc(OC(C)C)c2c(-c3ccccc3)cc(=O)oc2c1	0	0	0	0	80.4
Cc1cc(NC(=O)CC(CN(C)S(=O)(=O)c2ccccc2)c2ccccc2)no1 (centres undefined)	0	0	88	0	0
SMILES	Measles CPE	CYP2C9 activ	CYP2C19 inhib	CYP2C19 act	CYP2C9 inh
CC1CCC/C(=N\NC(=O)c2ccncc2)C1 (centres undefined)	0	-	-	-	-
O=C1CC(C(=O)NCc2ccccc2)N=C(N2CCCCC2)N1 (centres undefined)	0	0	0	0	0
CN(c1ccccc1)c1cc(=O)[nH]c(=O)[nH]1	0	-	-	-	-
CC(C)n1c(SCC(=O)Nc2nc3c(s2)CCCC3)nc2c1c(=O)n(C)c(=O)n2C	0	-	-	-	-
CCOC(=O)c1c(C)[nH]c2cc(Br)c(O)cc12	0	0	68	0	68
CCOc1ccc(N(CC(=O)NCc2ccccc2)S(C)(=O)=O)cc1	0	0	50	0	0
CC(SCc1cn2cc(Cl)ccc2n1)C(=O)O (centres undefined)	0	0	0	0	0
O=C(CN(C(=O)CSc1nc2ccccc2o1)c1ccccc1)NC1CCCCC1	0	0	76.8	0	0
COc1cc(OC)cc(C(=O)Nn2cc(C(=O)Nc3ccc(F)cc3F)c3ccccc3c2=O)c1	0	-	-	-	-
O=C(COc1ccccc1)c1cn(CC(=O)N2CCOCC2)c2ccccc12	0	0	0	0	70.7
COc1cc(NC(=O)c2ccco2)c(OC)cc1NC(=O)Nc1ccccc1Cl	0	0	85	0	60
C/C=C(\C)c1nnc(NC(=O)c2ccco2)s1	0	0	0	0	0
COc1ccc(N2CCN(c3nc(NCCc4ccc(OC)c(OC)c4)nc(OC)n3)CC2)cc1	0	0	82	0	83
CSc1nc2sc(-c3ccccc3)cc2c(=O)n1N	0	0	69	0	78
N#Cc1nc(COc2ccccc2)oc1N1CCCCC1	0	0	0	0	0
